# Measurements published in the supplement of paper PMC10681739.
# ± gives the standard deviation of the averaged measurements. The full ranking holds about 4,100 sequences; the median of “arbitrary fluorescence units” is about 780, and the highest 2% start at about 22,000. What follows is part of a selection rich in the highest values, with near analogues and random picks from the rest.
# Target: T1, ETS1 (UniProt P14921)
# T1 sequence: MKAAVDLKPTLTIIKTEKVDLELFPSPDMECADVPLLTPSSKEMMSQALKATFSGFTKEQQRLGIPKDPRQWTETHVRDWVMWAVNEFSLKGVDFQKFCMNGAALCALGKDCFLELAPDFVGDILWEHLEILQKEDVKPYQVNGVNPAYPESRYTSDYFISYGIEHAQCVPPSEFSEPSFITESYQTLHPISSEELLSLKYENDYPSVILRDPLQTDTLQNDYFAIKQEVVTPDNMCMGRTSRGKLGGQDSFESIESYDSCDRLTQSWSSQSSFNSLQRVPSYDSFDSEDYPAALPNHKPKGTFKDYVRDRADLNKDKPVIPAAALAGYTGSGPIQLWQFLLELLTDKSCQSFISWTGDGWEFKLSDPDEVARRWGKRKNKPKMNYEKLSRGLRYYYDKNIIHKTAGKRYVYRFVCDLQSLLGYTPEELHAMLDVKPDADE
# Experiment: ETS1 binding intensity (PBM fluorescence), ETS1 alone (arbitrary fluorescence units); higher = stronger binding
# Conditions: ETS1 concentration 1 nM; RUNX1 concentration 0 nM
# Protocol: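 gcPBM on 36-bp genomic-derived probes (partner site mutated) containing one ETS1 site and no RUNX1 site. Recombinant human ETS1 (1 nM) was incubated alone or with RUNX1 (25 nM) and detected by anti-ETS1 antibody fluorescence. Values are medians over 4 replicate spots (not normalised). The probes sit in constant array flanks that are not printed.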
row,Sequence,ETS1 binding intensity
1,GCCTGCGCTCTTTCCGGTAGCCAGAGCCTCGTCTAA,8280
2,TCCCGCTTCGGCCAACAGCCGGGCCACTTCCGGGGC,2910
3,AGCCGCCACTTCCTGTCTCTGAGGGTGCATGCTCTT,36000
4,TACCGGCGTTAATATAGTAAGGGCGGAAGTTCTCCT,1190
5,CTGCACTTCCGGTCAGGCGGTCGGGCTGAGGGGCCC,36600
6,ACCCACTTCCTGTTAGAGCATCTTTGCAACCCCAGG,30200
7,CAGCCAGCGCACCTCCTCCTCAGCTTCCTCTGGTGC,620
8,ACAAAGTCAGTGGCAATGTGGAACGTCCGCCAAGAG,384
9,CCCCGTTACGCCCATCCGGCTCCCGAATAGGGCGTC,2610
10,CCGGGACCTCGGCTTGGGCTCACGGCCACTTCCGAC,393
11,CTCCATTATTCCGGCCAGGTGCCCTTCTGGGATAAG,670
12,AGACGGGACCGGAAGCCGGGCCGTAGGCGGCCGGGC,12100
13,ATGGATGGGGTTGCTTGCGTGAGGAAATACTTGATG,524
14,CCCGGAGGACGTCCGGCCTCTGTGAGCCGCCACCTT,4500
15,AACATCCTGTGTAAAGAGAATTGAATGTAGTTTTCT,25200
16,TGAGCCCTACTTCCGGTGGTGCTGTGCTCTGCCCCT,29700
17,CGATTCCGGATTGGTCCAATTCCAGCGCCGAAGCCC,673
18,GGCAGGAAAGAGCTGATGCATTTCAACAGCAGCCTG,477
19,TACTCTAAAGCACTTCAAACCTCCACTTCCTGCCCC,2240
20,GTGATAAGAACGACAGGCCACTTCCCAAAGATCAAA,531
21,GACGCAGCCCCAGAGCGATTCGCGTCCCGGAAGCGG,491

row,Sequence,ETS1 binding intensity
1,GACCACTTCCTTTCTGTGTTTTGGGGTTTCACAACT,11900
2,CCAACAGCAGCGCTACTCCCGGCCGCTTCCGCCTGG,748
3,CAGTCTGGCCATGAGGTGCCACTTCCTCTCTGGTTT,1550
4,CTAGCTGTGGACAGGAAACGAGTGGATTTTGTGATC,3740
5,CAGGACCCCTGTACTCCGGGTGAAGCGGAAGCGCAG,667
6,CAACTCCGGCGCCCTCAGGCCACTTCCGCCTATGTA,4590
7,GCCCTACCCAGCGGCGGCCGGACGCTTCGGCGCAGG,435
8,TGAACTCCGCCCAGCGCGATCCGGAAGCCTAGCGCC,443
9,CCCAATTTCCTTTGCTCTGCTGTCTGCCAACCCCAA,3560
10,GAGAAACGTCAGGCATGGCCGGGCCACCAGGAAAAC,347
11,ACCAACCGGAAGTGATCGTGTCGTGGCCGAAGGAGG,32300
12,ACAGAGGTGCTACCCCAAGGACCGGAAGCAGAGACC,3940
13,GCCACACTTCCGGCGGGGCTGCGACTGCAGAGGGGC,38700
14,GGGGGAGTTTTCGGAAGCGCTAACAGCGTTGGGGCC,566
15,GGGGCAGGAAGTGGAGGTTTGAAGTGCTTTAGAGTA,7390
16,GCCCCGGAAGCTCCTTAAGGAGGACCGTGTGAGTTT,1880
17,GCCCACTTCCTGCCGTAAGAGAAATCCACTAACACA,33800
18,CCAGACCCGGCGGAACTACCGTGCCCTCAAGGCAGC,477
19,CTTTTTGATTTCCTCAAGCATCCCAGAAATACACAG,2020
20,CCGTACTTCCGCTTTACTCAGATTTTGGACCTCGGG,30200
21,AGTAACCAGCAGGCTGTGCCGGCAGGATGTTGTCTT,469

row,Sequence,ETS1 binding intensity
1,CGAAGAGGAAACAAAGAAAGGTGCTGTTCTGGCGCC,506
2,TCGGGCTGCCGAAGAGCAGCTATTTCCTGTCTGCAC,5010
3,AACAGTACTTCCGGGGCAAGTGAGCGCCTACAAGGC,30400
4,CACTCCCCTCCCGAGGTCACACTTCCGGCGGCCACC,7960
5,GCGCAAAGCCGGAAGGAGGGGTTTGGGGCTGGGGAG,4130
6,CTGCAGCGGGGATCCTTGGGGCCCTTCCGGTCGGTG,2190
7,TTTCTGATTGTAGTTTCAAATTATTTCCTGTGTTGG,1770
8,AACTTCCTTCCCGAGAGCCTGAAGCAGCCGTAGGCC,9120
9,CTGGGGTCGGGGCGAGGGAGCTGCCGGGGAAGTGAG,513
10,CAGCTGCAGGCCTGGGTGTACGGAGCCCGGAACAGG,567
11,TGACTTCCGGTCCGTAGTGGGGCCTTCGGTGGGAGT,35800
12,CCGGGCGCCACTTCCGGTCCCCGTGGACACGTGACC,53800
13,CCGACCCCAGCTTCCCGGGGTTGAGGCCCTGCCTCC,462
14,GATGAGGGCTTGCGCGCAAACAGCCCGGAAATGAGG,1010
15,GCTCGTTTGGGGTTACTGACATCCGGCCTTCATTTC,5140
16,CGGCCTCTTCCGGTCACCTGGCCCGTCGCTGTCCCG,17300
17,CCGCGAACAGCAGAATTCCCGCCTTCCGCAGCCCGG,480 ± 6.2
18,CTCCCACGCTCCCCTTCCGGCCCCGCTGCGCTGTGA,3160
19,TTTCGAGAAAACCGGAAGTGCGTGGACACGCCCCGC,31500
20,CTGCCAGAGCACACAGTTTGCACTTCCGGGGCGGGC,2710
21,GAGAAAGCAGCGCCCCAGCGCGCCTTCCGCCACGCC,328

row,Sequence,ETS1 binding intensity
1,AGGACCGGAAGTGCCCGAGGGCGGCCGGAGAACGGT,45500
2,CCCACTTCCTGTCTGCTTCCCTCCTCCGCTCAGACC,28400
3,GGCACTTCCGGTCCTGACCTGAAGCGCTCACCGTCA,55000
4,GCAGAGAGGAAGTGTGGGGGTGGAGGAGGCCGAAGA,1840
5,GAGCTGCAAGTCACAAAGACCGGAAGTGCGCGTACG,26000
6,CCTCTGCCCAACCCCAATTTTCCCTTCCTCCGCCTT,543
7,CTCGGCCAACGCGTGCTCCACTCGGAAGTGGTGCCG,457
8,TTGGTGACCTCTTCCTGTCCGCTGGGGTGTTGTTAC,3680
9,CAAGAGCCGGAAGTCCCTTGTGCCGTAGTCCTTCCC,9220
10,GTGAGCTTCCCGGCGCGCGGGGGGCGGTGCGCCTTC,797
11,AGTTTCCTGAACTCAGAGCACAGTTCTGGTGCAGAA,6300
12,GCGCGGACTCCGGGAAGCTGAGCGGCAAAGACCGTG,359
13,CGGGTTAAACAGCAGCCGCGCCCACACTTCCGGGGT,2120
14,ACTTGACTTCCTGTGGGGTGTCTGGTGTCTGCACTT,11700
15,CTCAGACCCTCAGTGAGGTCTGACGTCATTTCCTGC,734
16,TGTTGCCACTGTTAGACTAGAGAGCATCCTGTTGTT,851
17,TTGCATGTAGTTTAGGCTGTAGTTTCCTCCTGTAGT,534
18,CAGCCGACTTCCGGGGTGGGGCTTGCTGCCGCTGAG,19300
